# Values joined by “and” are separate entries in the source; they are usually repeats but may differ in a detail not shown here. Equal values may be shown once. Out of some 400,000 compounds screened, about 2,100 (0.53%) were called active. Not shown: some 14% with an inconclusive outcome. The sample holds actives, similar compounds and a random draw of the others, so the mix is not that of the screen. How the calls were made is not given here.
# Target: Ataxin-2 (Homo sapiens) (UniProt Q99700)
# Assay: qHTS for Inhibitors of ATXN expression.
# Assay type: functional
# Chain of Ataxin-2 (Homo sapiens) (Q99700 whole entry): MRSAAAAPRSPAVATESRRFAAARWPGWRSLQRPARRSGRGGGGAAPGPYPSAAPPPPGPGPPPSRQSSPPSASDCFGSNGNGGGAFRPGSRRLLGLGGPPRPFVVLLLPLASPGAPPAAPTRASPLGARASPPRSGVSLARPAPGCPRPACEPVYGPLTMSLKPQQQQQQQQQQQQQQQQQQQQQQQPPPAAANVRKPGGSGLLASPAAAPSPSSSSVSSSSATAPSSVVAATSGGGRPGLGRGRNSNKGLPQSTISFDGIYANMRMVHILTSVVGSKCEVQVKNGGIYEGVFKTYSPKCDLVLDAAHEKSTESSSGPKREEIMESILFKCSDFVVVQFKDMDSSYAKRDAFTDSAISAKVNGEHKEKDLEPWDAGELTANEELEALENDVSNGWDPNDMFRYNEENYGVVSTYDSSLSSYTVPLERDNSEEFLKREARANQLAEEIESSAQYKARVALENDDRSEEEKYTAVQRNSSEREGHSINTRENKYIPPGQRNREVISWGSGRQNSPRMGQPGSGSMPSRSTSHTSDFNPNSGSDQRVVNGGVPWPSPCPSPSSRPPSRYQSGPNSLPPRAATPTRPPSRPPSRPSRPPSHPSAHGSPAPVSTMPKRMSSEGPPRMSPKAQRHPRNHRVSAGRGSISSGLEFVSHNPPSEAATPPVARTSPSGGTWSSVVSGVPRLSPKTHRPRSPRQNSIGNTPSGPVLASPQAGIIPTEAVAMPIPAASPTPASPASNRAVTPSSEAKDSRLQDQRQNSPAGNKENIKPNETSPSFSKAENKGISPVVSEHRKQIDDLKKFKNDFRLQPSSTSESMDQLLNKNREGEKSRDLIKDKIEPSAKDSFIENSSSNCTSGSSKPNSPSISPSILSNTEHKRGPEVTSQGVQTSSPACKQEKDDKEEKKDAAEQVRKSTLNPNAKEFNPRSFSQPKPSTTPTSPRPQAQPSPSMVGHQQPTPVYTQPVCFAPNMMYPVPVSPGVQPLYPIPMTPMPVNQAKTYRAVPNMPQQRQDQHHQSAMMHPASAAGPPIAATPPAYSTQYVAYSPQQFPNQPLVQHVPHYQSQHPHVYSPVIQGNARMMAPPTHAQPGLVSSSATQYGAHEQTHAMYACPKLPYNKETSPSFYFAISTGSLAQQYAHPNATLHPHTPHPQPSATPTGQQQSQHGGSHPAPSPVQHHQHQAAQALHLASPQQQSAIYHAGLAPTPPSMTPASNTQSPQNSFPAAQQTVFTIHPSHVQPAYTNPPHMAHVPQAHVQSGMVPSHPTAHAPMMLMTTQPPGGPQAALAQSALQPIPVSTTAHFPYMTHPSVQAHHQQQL
row,Compound,Potency
1,Cc1ccc(Nc2nc(-c3ccccc3)c(CC(=O)O)s2)cc1,inactive
2,Cc1cccc2cc3c(NC(=O)C(C)(C)C)nn(CC(C)C)c3nc12,inactive
3,CN(CCCC(=O)N1CCN(c2ncccn2)CC1)S(=O)(=O)c1ccc(F)cc1,inactive
4,Cc1nn(CCCC(=O)NCc2ccc(F)cc2)c(=O)c2nccn12,inactive
5,CCN1C(=O)c2cccc3c(S(=O)(=O)N(C)C)ccc1c23,inactive
6,CC1CCc2c(sc3nc(-c4cc5ccccc5oc4=O)nc(Cl)c23)C1 (stereo not given),inactive
7,CCCCCCCNC(=O)C1(CC2CC(c3ccc(Cl)cc3)=NO2)CCNCC1 (stereo not given),25.1 µM (active)
8,COc1ccc(Cn2cc(C(=O)c3ccc(C)c(C)c3)c(=O)c3ccccc32)cc1,31.6 µM (active)
9,Cc1ccc(/C=C2\Oc3c(ccc(O)c3CN3CCN(CCO)CC3)C2=O)cc1,inactive
10,CC(=O)c1ccc2c(c1)c(C#N)c1ccccc1[n+]2[O-],inactive
11,COc1ccc(-n2c(=O)c3ccccc3n(CC(=O)Nc3cccc(OC)c3)c2=O)cc1,39.8 µM (active)
12,COc1ccc(CCC(=O)OCC(=O)Nc2ccc(OC)c(OC)c2)cc1OC,inactive
13,CCOC(=O)c1sc2nc(C)nc(Nc3ccc(OC)c(OC)c3)c2c1C,inactive
14,COc1ccc(NC(=O)CSCC(=O)NCCc2ccccn2)cc1,inactive
15,O=S(=O)(NN=C(NS(=O)(=O)c1ccccc1)c1ccccc1)c1ccccc1,inactive
16,COc1cc2ccccc2cc1C(=O)Nc1ccc(O)cc1,inactive
17,CCN=c1ccc(Br)cc(C(=O)/C=C/c2ccc(Cl)cc2)c1O,31.6 µM (active)
18,Cc1nc2c(OCc3ccc(OC(F)F)cc3)cccn2c1N(C)C(=O)CCC1CCCC1,39.8 µM (active)
19,O=S(=O)(NCc1ccccc1)c1ccc(S(=O)(=O)N2CCCC2)cc1,inactive
20,O=[N+]([O-])c1ccc(Nc2ccccc2)c2nonc12,25.1 µM (active)
21,O=c1c(Cl)cc(Cl)nn1-c1ccccc1,25.1 µM (active)
22,COc1cc2c(cc1OC)C(c1ccc(-c3ccccc3Cl)o1)=NCC2,39.8 µM (active)
23,O=C(Nc1cccc(NC(=O)c2cccc([N+](=O)[O-])c2)n1)c1cccc([N+](=O)[O-])c1,inactive
24,CCOc1ccc(Nc2oc(/C=C/c3cccc(OC)c3)nc2C#N)cc1,inactive
25,CCOCCCn1/c(=N/C(=O)c2cccs2)c(C#N)cc2c(=O)n3ccccc3nc21,inactive

row,Compound,Potency
1,O=CN(c1ccccc1)c1ccc2ccccc2c1,inactive
2,COc1ccc(NC(=O)c2c(NCc3cccc(F)c3)sc3c2CCC3)c(OC)c1,25.1 µM (active)
3,COc1cc(C(=O)NCC(c2ccco2)N2CCCC2)ccc1OCc1ccc(Cl)cc1Cl (stereo not given),35.5 µM (active)
4,Cc1cccc(Cn2c(CN3CCC(C(=O)NCc4cccnc4)CC3)cc3ccccc32)c1,22.4 µM (active)
5,CCN(c1ccccc1)S(=O)(=O)c1ccc(Cl)c(C(=O)N2CCCC2)c1,inactive
6,Cc1ccc(-c2nc3cnccn3c2Nc2c(C)cccc2C)o1,inactive
7,Cc1ccc(-n2nc(C)c3c(C(=O)OCC(=O)N(C)C4CCS(=O)(=O)C4)cc(-c4ccccc4)nc32)cc1 (stereo not given),inactive
8,O=C(OCC(=O)N1CCCC1)c1c[nH]c2ccccc12,inactive
9,Cc1c(-c2cccc(NC(=O)c3ccco3)c2)nc2ncccn12,inactive
10,c1ccc2c(Nc3ccc(N4CCOCC4)cc3)nc(N3CCOCC3)nc2c1,inactive
11,Cc1nn(Cc2ccccc2)c(C)c1/C=N/NC(=O)CNc1cccc(C(F)(F)F)c1,inactive
12,CCN1CCN(c2ccc(S(=O)(=O)N3CCCCC3)cc2NC(=O)c2ccc([N+](=O)[O-])o2)CC1,28.2 µM (active)
13,CCN(CC(=O)NCc1ccc(F)cc1)C(=O)/C=C/c1cccs1,inactive
14,CC(=O)Oc1ccc(N2C(=O)c3cccc4c([N+](=O)[O-])ccc(c34)C2=O)cc1,inactive
15,COc1ccc(OC)c(/C=C2\Oc3cc(OCC(=O)N4CC(O)C[C@H]4C(=O)O)ccc3C2=O)c1 (stereo not given in full),inactive
16,CCCc1nnc(SCC(=O)Nc2ccccc2F)o1,inactive
17,O=C(Nc1ccccc1)Nc1sccc1-c1nc2ccccc2s1,inactive
18,CC(=O)NC(=Nc1ccc(C)cc1Cl)Nc1nc(C)cc(C)n1,inactive
19,CN(C)c1ccc(/C=N/N2CCN(c3ccccn3)CC2)cc1,inactive
20,O=C(CCCN1C(=O)c2cccnc2C1=O)Nc1ccccc1F,inactive
21,Cc1ccc(-c2nc(NCc3ccco3)n(S(C)(=O)=O)n2)cc1,inactive
22,CCCCc1c(-c2ccc(F)cc2)ncn1CCc1ccccc1OC,31.6 µM (active)
23,Cc1c(-c2ccccc2)c(=O)oc2c(CN3CCN(C)CC3)c(O)ccc12,inactive
24,COc1ccc(C2CC(c3cccs3)=NN2c2ccc(C=O)cc2)cc1 (stereo not given),inactive
25,COCCCNC(=S)N/N=C/c1ccc2c(c1)OCO2,inactive

row,Compound,Potency
1,CN1CCN(C2Cc3ccccc3Sc3ccc(Cl)cc32)CC1 (stereo not given),22.4 µM (active) and 28.2 µM (active)
2,O=S(=O)(c1ccccc1)N1CCN=C1SCc1cccnc1,inactive
3,CCCCc1c(-c2cccc(Cl)c2)ncn1CCc1ccccc1OC,31.6 µM (active)
4,Fc1ccc(CN2CCN(c3ncccn3)CC2)c(F)c1,inactive
5,CCOC(=O)c1ccc(N2C(=O)C=CC2=O)cc1,39.8 µM (active)
6,COc1cccc(-c2cc(C(=O)N/N=C/c3cccc(OC)c3OC)c3ccccc3n2)c1,inactive
7,C=CCn1cccc(/C=C/C(=O)c2ccc(C(C)(C)C)cc2)c1=S,35.5 µM (active)
8,N#Cc1cccc(Cn2cc(C(F)(F)F)ccc2=O)c1,inactive
9,COc1cccc(NC(=O)CN2C(=O)c3cccc4cccc2c34)c1,inactive
10,COc1ccccc1N(CC(=O)NC1CCCC1)C(=O)CCC(=O)Nc1ccccn1,inactive
11,COCC/N=C1/Sc2nc3ccc(C)cc3cc2CN1Cc1cccs1,inactive
12,CCO/C(O)=C1/C(CC)=Nc2ccccc2N=C1NS(=O)(=O)c1cccc(C(C)=O)c1,inactive
13,O=C(Nc1nc2c(s1)CN(Cc1ccccc1)CC2)C1CCC1,inactive
14,CCCC(=O)NCCc1nc2cc([N+](=O)[O-])ccc2n1C,inactive
15,N#Cc1cc2c(=O)n3ccccc3nc2n(-c2ccc(Cl)cc2)c1=O,inactive
16,CCc1ccccc1S(=O)(=O)Cc1ccc(C(=O)NCCc2ccc(Cl)cc2)o1,25.1 µM (active)
17,Cc1ccc(O)c(-c2n[nH]c3c2C(c2ccccc2F)N(Cc2ccco2)C3=O)c1 (stereo not given),39.8 µM (active)
18,CCN(CC)c1ccc2cc(C=O)c(=O)oc2c1,inactive
19,CC1CCCCC12NC(=O)N(CC(=O)N(C)Cc1nc(O)c3ccccc3n1)C2=O (stereo not given),inactive
20,N#Cc1c2c(c(NCCOCCO)n3c1nc1ccccc13)CCCC2,inactive
21,O=C(NC1CC1)c1cc(-c2ccc(Br)cc2)nc2ccccc12,inactive
22,Cn1c2ccccc2c2cc(C(=O)NNC(=O)CCl)sc21,15 µM (active)
23,C=CCn1/c(=N/C(=O)c2sc3ccccc3c2Cl)sc2cc(S(N)(=O)=O)ccc21,12.6 µM (active)
24,COc1ccc(-c2c(C)nn3c(N4CCOCC4)cc(C)nc23)cc1OC,inactive
25,CC(C)=CC(=O)N1CCC(N2CCC(C(=O)N3CCOCC3)CC2)CC1,inactive

row,Compound,Potency
1,CCN(c1ccccc1)c1nc(=O)c2cccnc2s1,inactive
2,COC(=O)c1ccc(C(=O)OC)c(NC(=O)Cc2cccs2)c1,inactive
3,CC(C)OCCCN(C)C1CCN(S(=O)(=O)c2ccc(-c3cc(C(F)(F)F)no3)s2)CC1,inactive
4,Clc1ccc2c(N/N=C/c3cccc(Br)c3)ccnc2c1,25.1 µM (active)
5,O=C(c1cccc(Cl)c1)N1CCC(N2CCC(C(=O)N3CCCC3)CC2)CC1,8.91 µM (active)
6,COCCCn1c(=N)c(C(=O)NCc2cccnc2)cc2c(=O)n3cc(C)ccc3nc21,inactive
7,CN(C)C=O.CN(C)c1ccc(/C=C/c2nc3ccccc3c(=O)n2-c2ccc(C(=O)O)cc2)cc1,inactive
8,COCc1cc(C)nc2sc(C(=O)Nc3ccc(C(C)=O)cc3)c(N)c12,inactive
9,CC1=C(C(=O)N2CCCCCC2)CC(CC(=O)NCCCCc2ccccc2)C(=O)N1CCC1=CCCCC1 (stereo not given),17.8 µM (active)
10,CC1CCCN(Cc2c(O)ccc3c2O/C(=C\c2ccco2)C3=O)C1 (stereo not given),inactive
11,C[C@H]1CN([C@@H](C)CO)C(=O)Cc2cc(NC(=O)CCC(F)(F)F)ccc2O[C@H]1CN(C)Cc1ccc(-c2ccccc2)cc1,35.5 µM (active)
12,COc1cc(C(=O)N/N=C/c2sc(N3CCOCC3)nc2-c2ccccc2)cc(OC)c1OC,inactive
13,CCCN(CCC)CC(O)Cn1cc(/C=C/C(=O)c2ccc(OCC)cc2)c2ccccc21 (stereo not given),inactive
14,CCOC(=O)C1C(C(=O)NN)C1C(=O)Nc1ccccc1 (stereo not given),inactive
15,N=c1c(C(=O)NCCc2ccccc2)cc2c(=O)n3ccccc3nc2n1CC1CCCO1 (stereo not given),inactive
16,COc1ccccc1NC(=O)Nc1nnc(Cc2ccc(F)cc2)s1,inactive
17,Cc1ccc(-c2nnc(Nc3cccc(O)c3)c3ccccc23)cc1S(=O)(=O)NCC1CCCO1 (stereo not given),39.8 µM (active)
18,COc1ccc(C)c2sc(N(CCCN(C)C)C(=O)c3ccc(S(=O)(=O)N4CCc5ccccc5C4)cc3)nc12,22.4 µM (active)
19,COc1ccccc1[C@@H]1C(c2ccccc2)=NN(c2ccc(Br)cc2)[C@H]1C(=O)N1CCOC1=O,inactive
20,Cc1ccc2nc3c(cc(C(=O)NCc4ccccc4)c(=N)n3CCCn3ccnc3)c(=O)n2c1,inactive
21,Cc1ccc(C2C=C(c3ccccc3OC(F)F)Nc3ncnn32)cc1 (stereo not given),inactive
22,O=C(Cc1c(F)cccc1Cl)N(Cc1ccccc1)c1ccccn1,inactive
23,CN(/N=C/c1cc(Br)cc(Br)c1O)c1cccc(C(F)(F)F)n1,inactive
24,CCOC(=O)c1c(NC(=O)C(C)Sc2cccc[n+]2[O-])sc2c1CCN(Cc1ccccc1)C2 (stereo not given),inactive
25,COc1ccc(C[C@H]2CN3C(=NC[C@@H]3Cc3ccccc3)N2CCNC(=O)c2ccc(C)c(Br)c2)cc1,22.4 µM (active)

# Reference: ChEMBL document CHEMBL1201862, “PubChem BioAssay data set” (2004)
